Measurements: ChEMBL document CHEMBL1961873, “Compounds: GSK PKIS; Assays: Nanosyn kinase panel” (2012)

Experiments:
[1] = molecular target: Mast/stem cell growth factor receptor Kit (Homo sapiens) (UniProt P10721); details: at 1 µM
[2] = tested on: Mast/stem cell growth factor receptor Kit (Homo sapiens), P10721 [D816V]; details: at 0.1 µM
[3] = tested on: Mast/stem cell growth factor receptor Kit (Homo sapiens), P10721 [D816V]; details: at 1 µM
[4] = tested on: Mast/stem cell growth factor receptor Kit (Homo sapiens), P10721 [T670I]; details: at 0.1 µM
Chain of Mast/stem cell growth factor receptor Kit (Homo sapiens), P10721 [T670I] (P10721 whole entry T670I): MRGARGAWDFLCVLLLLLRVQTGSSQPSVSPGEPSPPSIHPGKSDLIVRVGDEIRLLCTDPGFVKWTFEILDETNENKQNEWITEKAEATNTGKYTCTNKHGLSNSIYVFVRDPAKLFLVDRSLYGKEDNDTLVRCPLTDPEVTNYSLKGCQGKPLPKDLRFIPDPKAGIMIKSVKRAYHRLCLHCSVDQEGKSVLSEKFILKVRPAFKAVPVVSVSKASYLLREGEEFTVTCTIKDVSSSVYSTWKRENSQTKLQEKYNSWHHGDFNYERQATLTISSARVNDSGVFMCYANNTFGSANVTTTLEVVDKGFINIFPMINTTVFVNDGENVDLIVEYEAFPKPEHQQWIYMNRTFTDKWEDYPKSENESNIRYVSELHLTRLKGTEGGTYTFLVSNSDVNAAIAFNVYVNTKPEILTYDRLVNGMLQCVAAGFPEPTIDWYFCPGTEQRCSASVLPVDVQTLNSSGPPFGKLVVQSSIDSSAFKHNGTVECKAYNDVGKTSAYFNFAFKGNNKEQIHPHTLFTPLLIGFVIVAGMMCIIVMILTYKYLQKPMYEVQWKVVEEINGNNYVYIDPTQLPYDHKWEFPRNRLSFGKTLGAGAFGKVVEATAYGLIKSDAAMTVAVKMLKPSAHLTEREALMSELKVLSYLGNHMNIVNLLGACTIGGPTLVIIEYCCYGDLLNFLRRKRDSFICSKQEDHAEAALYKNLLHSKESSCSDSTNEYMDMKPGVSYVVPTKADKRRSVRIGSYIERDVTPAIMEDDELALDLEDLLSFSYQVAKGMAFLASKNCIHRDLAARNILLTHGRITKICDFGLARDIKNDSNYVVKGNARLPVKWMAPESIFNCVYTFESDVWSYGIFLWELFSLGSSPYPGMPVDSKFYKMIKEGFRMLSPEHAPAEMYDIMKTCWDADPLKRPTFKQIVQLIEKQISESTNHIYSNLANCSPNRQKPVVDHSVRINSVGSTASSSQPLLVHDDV

[5] = tested on: Mast/stem cell growth factor receptor Kit (Homo sapiens), P10721 [T670I]; details: at 1 µM
[6] = tested on: Mast/stem cell growth factor receptor Kit (Homo sapiens), P10721 [V560G]; details: at 0.1 µM
Chain of Mast/stem cell growth factor receptor Kit (Homo sapiens), P10721 [V560G] (P10721 whole entry V560G): as the sequence (P10721 whole entry T670I) above, with V560G, I670T counted along it

[7] = tested on: Mast/stem cell growth factor receptor Kit (Homo sapiens), P10721 [V560G]; details: at 1 µM
[8] = molecular target: Tyrosine-protein kinase Lck (Homo sapiens) (UniProt P06239); details: at 0.1 µM
Chain of Tyrosine-protein kinase Lck (Homo sapiens) (P06239 2-509 limits assumed): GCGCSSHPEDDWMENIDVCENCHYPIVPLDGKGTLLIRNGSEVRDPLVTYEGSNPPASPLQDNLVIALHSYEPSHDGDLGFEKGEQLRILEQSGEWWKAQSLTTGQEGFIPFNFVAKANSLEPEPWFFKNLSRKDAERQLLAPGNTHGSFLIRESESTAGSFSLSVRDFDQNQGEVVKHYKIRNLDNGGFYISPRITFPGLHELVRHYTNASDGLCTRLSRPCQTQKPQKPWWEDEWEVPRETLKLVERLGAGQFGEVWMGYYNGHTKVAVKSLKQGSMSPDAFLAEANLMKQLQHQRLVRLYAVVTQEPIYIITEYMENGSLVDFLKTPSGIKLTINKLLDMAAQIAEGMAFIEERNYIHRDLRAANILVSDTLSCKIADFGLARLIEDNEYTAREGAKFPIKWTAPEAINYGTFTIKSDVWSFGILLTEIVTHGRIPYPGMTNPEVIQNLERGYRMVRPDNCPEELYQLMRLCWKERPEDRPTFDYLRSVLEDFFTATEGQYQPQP

[9] = molecular target: Tyrosine-protein kinase Lck (Homo sapiens) (UniProt P06239); details: at 1 µM
[10] = molecular target: Leukocyte tyrosine kinase receptor (Homo sapiens) (UniProt P29376); details: at 0.1 µM
Chain of Leukocyte tyrosine kinase receptor (Homo sapiens) (P29376 whole entry): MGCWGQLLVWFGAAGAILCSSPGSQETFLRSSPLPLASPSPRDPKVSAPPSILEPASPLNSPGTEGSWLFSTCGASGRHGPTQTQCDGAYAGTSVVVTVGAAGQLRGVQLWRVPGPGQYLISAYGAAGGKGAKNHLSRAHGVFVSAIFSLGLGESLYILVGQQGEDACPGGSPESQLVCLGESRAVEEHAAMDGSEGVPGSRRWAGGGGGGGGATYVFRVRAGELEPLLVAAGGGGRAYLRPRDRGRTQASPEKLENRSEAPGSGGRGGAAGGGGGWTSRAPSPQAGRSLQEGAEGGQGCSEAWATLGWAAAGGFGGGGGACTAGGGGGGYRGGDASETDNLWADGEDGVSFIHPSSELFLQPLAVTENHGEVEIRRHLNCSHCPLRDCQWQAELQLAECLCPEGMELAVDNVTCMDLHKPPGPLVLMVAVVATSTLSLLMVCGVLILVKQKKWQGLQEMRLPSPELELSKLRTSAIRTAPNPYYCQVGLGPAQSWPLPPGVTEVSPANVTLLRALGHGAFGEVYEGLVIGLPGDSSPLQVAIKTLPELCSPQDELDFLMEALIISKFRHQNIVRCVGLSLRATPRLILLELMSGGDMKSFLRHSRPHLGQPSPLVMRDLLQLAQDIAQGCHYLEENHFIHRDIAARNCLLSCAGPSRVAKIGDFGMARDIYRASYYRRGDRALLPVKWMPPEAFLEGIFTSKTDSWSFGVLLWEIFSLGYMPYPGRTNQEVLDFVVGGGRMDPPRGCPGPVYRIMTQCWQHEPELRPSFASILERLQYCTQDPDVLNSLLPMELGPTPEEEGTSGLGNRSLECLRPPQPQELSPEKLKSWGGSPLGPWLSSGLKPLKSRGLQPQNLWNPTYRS

[11] = molecular target: Leukocyte tyrosine kinase receptor (Homo sapiens) (UniProt P29376); details: at 1 µM
[12] = molecular target: Tyrosine-protein kinase Lyn (Homo sapiens) (UniProt P07948); details: at 0.1 µM
Chain of Tyrosine-protein kinase Lyn (Homo sapiens) (P07948 2-512 limits assumed): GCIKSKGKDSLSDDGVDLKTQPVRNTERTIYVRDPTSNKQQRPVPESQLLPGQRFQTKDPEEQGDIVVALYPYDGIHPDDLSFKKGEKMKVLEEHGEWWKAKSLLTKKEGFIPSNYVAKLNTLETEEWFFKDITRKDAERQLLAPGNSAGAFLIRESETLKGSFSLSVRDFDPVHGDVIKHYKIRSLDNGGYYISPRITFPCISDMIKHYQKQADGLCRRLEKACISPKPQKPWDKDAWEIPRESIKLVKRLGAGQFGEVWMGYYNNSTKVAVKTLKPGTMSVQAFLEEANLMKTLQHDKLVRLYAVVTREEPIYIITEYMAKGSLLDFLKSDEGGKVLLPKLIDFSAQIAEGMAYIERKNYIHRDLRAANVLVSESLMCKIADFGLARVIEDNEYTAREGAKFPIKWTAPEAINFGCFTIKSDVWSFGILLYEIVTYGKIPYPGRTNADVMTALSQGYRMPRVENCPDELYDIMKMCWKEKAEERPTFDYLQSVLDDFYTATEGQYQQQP

[13] = molecular target: Tyrosine-protein kinase Lyn (Homo sapiens) (UniProt P07948); details: at 1 µM
[14] = molecular target: Tyrosine-protein kinase Lyn (Homo sapiens) (UniProt P07948); details: at 0.1 µM; remark: listed apart in the source
[15] = molecular target: Tyrosine-protein kinase Lyn (Homo sapiens) (UniProt P07948); details: at 1 µM; remark: listed apart in the source
[16] = molecular target: T1, Tyrosine-protein kinase Mer (Homo sapiens) (UniProt Q12866); details: at 0.1 µM
T1 sequence (whole entry): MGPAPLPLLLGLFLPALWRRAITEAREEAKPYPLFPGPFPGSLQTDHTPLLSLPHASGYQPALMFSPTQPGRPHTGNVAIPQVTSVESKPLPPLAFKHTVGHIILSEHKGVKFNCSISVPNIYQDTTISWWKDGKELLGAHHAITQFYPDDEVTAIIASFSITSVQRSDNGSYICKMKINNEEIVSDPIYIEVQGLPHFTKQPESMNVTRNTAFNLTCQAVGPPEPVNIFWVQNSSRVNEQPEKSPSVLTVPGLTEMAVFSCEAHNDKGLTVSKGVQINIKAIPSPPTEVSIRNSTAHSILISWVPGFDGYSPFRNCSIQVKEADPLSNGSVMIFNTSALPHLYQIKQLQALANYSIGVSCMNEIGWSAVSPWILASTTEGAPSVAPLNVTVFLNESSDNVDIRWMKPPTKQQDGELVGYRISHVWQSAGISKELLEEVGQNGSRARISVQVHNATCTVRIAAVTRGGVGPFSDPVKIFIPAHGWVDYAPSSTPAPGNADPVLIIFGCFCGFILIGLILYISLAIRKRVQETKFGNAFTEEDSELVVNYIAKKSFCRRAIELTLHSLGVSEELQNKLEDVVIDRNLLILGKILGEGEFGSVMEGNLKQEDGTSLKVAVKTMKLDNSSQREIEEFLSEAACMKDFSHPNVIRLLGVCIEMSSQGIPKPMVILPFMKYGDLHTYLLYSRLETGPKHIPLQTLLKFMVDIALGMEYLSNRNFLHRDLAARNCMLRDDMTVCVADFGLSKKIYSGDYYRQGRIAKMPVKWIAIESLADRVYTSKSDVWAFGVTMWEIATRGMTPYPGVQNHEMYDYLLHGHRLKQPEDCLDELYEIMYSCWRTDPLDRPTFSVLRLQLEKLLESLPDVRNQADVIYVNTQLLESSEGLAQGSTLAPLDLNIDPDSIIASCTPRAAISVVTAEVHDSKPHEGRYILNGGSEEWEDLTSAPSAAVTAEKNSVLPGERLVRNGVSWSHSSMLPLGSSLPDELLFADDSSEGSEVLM

[17] = molecular target: T1, Tyrosine-protein kinase Mer (Homo sapiens); details: at 1 µM
[18] = molecular target: Hepatocyte growth factor receptor (Homo sapiens) (UniProt P08581); details: at 0.1 µM
Chain of Hepatocyte growth factor receptor (Homo sapiens) (P08581 whole entry): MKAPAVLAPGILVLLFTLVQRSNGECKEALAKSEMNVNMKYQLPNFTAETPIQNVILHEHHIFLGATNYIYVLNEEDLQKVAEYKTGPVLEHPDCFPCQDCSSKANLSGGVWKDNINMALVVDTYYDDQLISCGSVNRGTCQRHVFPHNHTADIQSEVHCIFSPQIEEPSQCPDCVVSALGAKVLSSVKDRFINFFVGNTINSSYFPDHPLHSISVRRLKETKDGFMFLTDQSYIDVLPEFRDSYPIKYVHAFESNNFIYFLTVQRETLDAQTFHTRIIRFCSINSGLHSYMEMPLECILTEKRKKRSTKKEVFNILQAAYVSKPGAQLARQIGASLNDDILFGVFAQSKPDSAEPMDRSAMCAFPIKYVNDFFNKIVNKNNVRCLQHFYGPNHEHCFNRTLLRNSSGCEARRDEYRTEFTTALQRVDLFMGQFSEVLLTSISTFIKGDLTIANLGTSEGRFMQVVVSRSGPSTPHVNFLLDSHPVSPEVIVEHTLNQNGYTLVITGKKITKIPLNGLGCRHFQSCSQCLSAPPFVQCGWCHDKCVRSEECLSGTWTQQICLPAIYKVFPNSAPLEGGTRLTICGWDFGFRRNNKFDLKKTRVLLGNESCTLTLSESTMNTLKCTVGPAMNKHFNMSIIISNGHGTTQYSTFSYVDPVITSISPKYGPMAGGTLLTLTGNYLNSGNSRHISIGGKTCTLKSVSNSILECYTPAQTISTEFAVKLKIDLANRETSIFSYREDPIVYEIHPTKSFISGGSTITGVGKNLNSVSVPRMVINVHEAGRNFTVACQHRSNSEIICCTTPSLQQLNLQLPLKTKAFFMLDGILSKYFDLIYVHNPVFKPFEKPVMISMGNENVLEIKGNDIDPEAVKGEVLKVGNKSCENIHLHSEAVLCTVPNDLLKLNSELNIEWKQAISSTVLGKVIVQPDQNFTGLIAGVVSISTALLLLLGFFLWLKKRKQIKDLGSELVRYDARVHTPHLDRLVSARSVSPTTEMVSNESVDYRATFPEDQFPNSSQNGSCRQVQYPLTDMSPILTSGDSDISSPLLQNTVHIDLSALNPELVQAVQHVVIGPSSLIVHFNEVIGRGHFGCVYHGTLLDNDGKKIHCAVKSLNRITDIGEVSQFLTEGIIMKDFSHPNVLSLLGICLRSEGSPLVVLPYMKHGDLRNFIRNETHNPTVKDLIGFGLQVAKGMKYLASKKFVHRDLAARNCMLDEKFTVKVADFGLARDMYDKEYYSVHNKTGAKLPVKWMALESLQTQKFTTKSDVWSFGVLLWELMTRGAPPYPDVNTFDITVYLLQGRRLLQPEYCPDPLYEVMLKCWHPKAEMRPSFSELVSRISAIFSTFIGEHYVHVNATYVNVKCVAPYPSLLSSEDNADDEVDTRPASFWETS

[19] = molecular target: Hepatocyte growth factor receptor (Homo sapiens) (UniProt P08581); details: at 1 µM
[20] = molecular target: T2, Muscle, skeletal receptor tyrosine-protein kinase (Homo sapiens) (UniProt O15146); details: at 0.1 µM;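 also: values are mean inhibition of MuSK from the GSK PKIS kinase screening panel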
T2 sequence (whole entry): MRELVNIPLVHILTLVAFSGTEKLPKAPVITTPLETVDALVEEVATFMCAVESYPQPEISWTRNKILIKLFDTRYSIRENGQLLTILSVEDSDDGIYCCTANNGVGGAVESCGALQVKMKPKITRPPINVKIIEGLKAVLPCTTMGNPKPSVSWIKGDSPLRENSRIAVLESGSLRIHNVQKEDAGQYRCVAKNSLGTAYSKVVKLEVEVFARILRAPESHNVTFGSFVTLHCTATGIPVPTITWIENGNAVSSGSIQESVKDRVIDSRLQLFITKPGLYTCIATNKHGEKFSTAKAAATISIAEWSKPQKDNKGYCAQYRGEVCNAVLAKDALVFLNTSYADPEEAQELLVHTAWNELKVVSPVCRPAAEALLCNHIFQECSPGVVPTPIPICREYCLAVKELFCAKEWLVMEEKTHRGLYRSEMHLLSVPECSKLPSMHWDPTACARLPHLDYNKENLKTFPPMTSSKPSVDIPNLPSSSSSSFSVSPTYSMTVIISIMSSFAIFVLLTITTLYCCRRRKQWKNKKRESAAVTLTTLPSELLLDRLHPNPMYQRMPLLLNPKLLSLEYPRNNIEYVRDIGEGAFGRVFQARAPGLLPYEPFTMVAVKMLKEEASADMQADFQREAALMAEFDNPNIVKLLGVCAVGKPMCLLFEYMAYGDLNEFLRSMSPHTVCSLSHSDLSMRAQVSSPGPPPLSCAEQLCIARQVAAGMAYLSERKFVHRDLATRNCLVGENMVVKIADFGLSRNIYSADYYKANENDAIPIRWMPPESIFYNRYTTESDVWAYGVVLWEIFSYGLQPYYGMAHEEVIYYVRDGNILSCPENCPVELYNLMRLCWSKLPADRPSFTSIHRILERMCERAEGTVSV

Chain of Mast/stem cell growth factor receptor Kit (Homo sapiens) (P10721 whole entry): as the sequence (P10721 whole entry T670I) above, with I670T counted along it
Chain of Mast/stem cell growth factor receptor Kit (Homo sapiens), P10721 [D816V] (P10721 whole entry D816V): as the sequence (P10721 whole entry T670I) above, with I670T, D816V counted along it

Structure (SMILES) | inhibition [1] [%] | inhibition [2] [%] | inhibition [3] [%] | inhibition [4] [%] | inhibition [5] [%] | inhibition [6] [%] | inhibition [7] [%] | inhibition [8] [%] | inhibition [9] [%] | inhibition [10] [%] | inhibition [11] [%] | inhibition [12] [%] | inhibition [13] [%] | inhibition [14] [%] | inhibition [15] [%] | inhibition [16] [%] | inhibition [17] [%] | inhibition [18] [%] | inhibition [19] [%] | inhibition [20] [%]
CCc1cccc(NC(=O)Nc2ccc(Oc3ccc4nc(NC(=O)OC)[nH]c4c3)cc2)c1 | 93 | 0.55 | 0 | 58.6 | 69.8 | 65.6 | 74.1 | 5.87 | 8.47 | 1.87 | 0.04 | 10 | 20.8 | 7.66 | 15.2 | 2.96 | 3.11 | 15.7 | 27.4 | 16.2
CCn1c(-c2nonc2N)nc2cnc(Oc3cccc(NC(=O)c4ccc(OCCN5CCOCC5)cc4)c3)cc21 | 3.53 | 2.71 | -0.34 | 2.87 | 4.8 | -1.11 | 2.85 | 0.98 | 4.63 | 2.7 | 1.51 | 5.8 | 4.87 | 3.05 | 2.62 | 1.1 | 2.56 | 3.9 | 7.84 | 2.09
COc1cccc(-n2ncc3c(N/N=C/c4cccc(F)c4)ncnc32)c1 | 14.1 | 4.05 | 1.87 | 2.67 | 7.07 | -0.18 | -1.44 | 7.82 | 40.9 | 0.92 | 1.7 | 13.9 | 55.9 | 10.2 | 50.7 | 0.34 | 7.16 | 7.49 | 17.2 | 3.52
CCn1c(-c2nonc2N)nc2c(C#CC(C)(C)O)nc(CN3CCCC3)cc21 | 0.93 | -0.84 | 1.18 | -0.82 | -3.13 | 1.79 | 4.31 | -0.53 | 1.3 | 0.56 | -0.04 | -1.54 | 0.2 | -1.39 | 0.5 | -0.28 | 0.18 | 5.85 | 5.28 | 0.58
CCn1c(-c2nonc2N)nc2c(C#CC(C)(C)O)nc(OC[C@@H](N)c3ccccc3)cc21 | 2.86 | -1.77 | 1.93 | -1.49 | -0.45 | 2.19 | 2.43 | -1.85 | 0.18 | 0.55 | 9.21 | -0.29 | 1.01 | -1.22 | 0.53 | -0.92 | 0.47 | -2.86 | -4.52 | -0.69
Cc1ccc(C(=O)NC2CCCCC2)cc1-c1ccc(C(=O)NCC2CC2)cc1 | 4.9 | 3.74 | 0.6 | 0.04 | 0.31 | 3.05 | 4.51 | 1.49 | 2.85 | 0.67 | 0.02 | 2.9 | 2.6 | 1.53 | 0.34 | 1.63 | 3.6 | 4.53 | 5.05 | 6.01
CS(=O)(=O)CCN(CC#N)Cc1ccc(-c2ccc3ncnc(Nc4ccc(OCc5cccc(F)c5)c(Cl)c4)c3c2)o1 | 0.7 | 3.19 | 2.53 | 2.04 | 0.88 | -0.55 | -2.04 | -1.83 | -3.92 | 1.4 | 1.95 | 2.44 | 3.17 | 1.32 | 1.72 | 2.77 | 2.05 | 7.6 | 2.64 | 1.44
CCN1CCC(CC(=O)Nc2n[nH]c3nc(-c4cccs4)c(Br)cc23)CC1 | -0.08 | -1.28 | -0.19 | -3.78 | 0.16 | 3.05 | 2.07 | -1.7 | 4.73 | 0.15 | 0.89 | 0.07 | 1.67 | -0.46 | 1.82 | -0.67 | 3.05 | -0.73 | -0.38 | 0.33
COc1cc2ncn(-c3cc(O[C@H](C)c4ccccc4Cl)c(C(N)=O)s3)c2cc1OC | 27.1 | 4.82 | 14.6 | 5.66 | 32.1 | 4.1 | 13.9 | 5.7 | 27.7 | 3.77 | 11.3 | 6.61 | 27.9 | 5.21 | 23.9 | 5.63 | 22.6 | 4.85 | 17 | 29.3
COc1cc2ncn(-c3cc(O[C@@H](C)c4ccccc4Cl)c(C(N)=O)s3)c2cc1OC | 11.9 | 3.28 | 6.34 | 3.02 | 5.54 | 4.09 | 3.09 | 4.64 | 19.6 | 3.53 | 4.56 | 6.39 | 28.6 | 4.74 | 22 | 4.25 | 10.3 | 4.76 | 3.23 | 2.77
COc1ccc(-c2coc3ncnc(N)c23)cc1 | 21.7 | 5.53 | -0.06 | 3.49 | 1.89 | 2.72 | 7.39 | 1.13 | 6.38 | 3.02 | 2.3 | 5.38 | 5.54 | 3.09 | 7.61 | 2.63 | 2.9 | 10 | 6.47 | 4.06
CN1CCC(C(=O)Nc2n[nH]c3nnc(-c4ccccc4)cc23)CC1 | 8.5 | 7.35 | 3.19 | 4.77 | 5.4 | -3.89 | 1.05 | 1.6 | 4.09 | 3.64 | 4.51 | 5.18 | 4.72 | 2.24 | 3.51 | 1.95 | 7.11 | 1.78 | 3.43 | 3.93
COc1ccccc1Nc1ncc(-c2ccccc2)o1 | 98.2 | 4.74 | 6.9 | 17.8 | 77.7 | 31.5 | 85.5 | 4.55 | 9.64 | 3.5 | 4.49 | 5.91 | 8.44 | 3.58 | 5.77 | 0.01 | 1.66 | 10.1 | 1.27 | 4.33
